Assay [1] in a line: NCI Yeast Anticancer Drug Screen. Data for the rad50 strain (AID 155).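 Note: 0% = growth of vehicle-only cultures of the same strain.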 As to conditions: S. cerevisiae rad50 strain growth inhibition, active compounds read high. The essentials:
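Readout: growth inhibition relative to vehicle-treated cultures. Compound exposure was carried out in a genetically defined yeast strain deficient in DNA damage repair.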

Assay [2] in a line: NCI Yeast Anticancer Drug Screen. Data for the sgs1 mgt1 strain (AID 161).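 Note: 0% = growth of cultures given vehicle only.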 To be noted: S. cerevisiae sgs1 mgt1 strain, active compounds read high. The essentials: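 Read-out: growth inhibition vs vehicle controls. Cells: mutant yeast strain deficient in DNA damage repair.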
Assay [3] can be described thus: NCI Yeast Anticancer Drug Screen. Data for the cln2 rad14 strain (AID 165).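 Note: 0% = growth equal to vehicle treated cultures.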 To be noted: S. cerevisiae cln2 rad14 strain, active compounds read high. The essentials: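 Compounds are applied to the cln2 rad14 yeast strain, and growth is then compared with that of vehicle-treated cultures to give inhibition.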
Assay [4] can be described thus: NCI Yeast Anticancer Drug Screen. Data for the bub3 strain (AID 167). As to conditions: S. cerevisiae bub3 mutant strain, active compounds read high. The essentials: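 Readout: yeast growth inhibition, expressed relative to vehicle-only wells. The test organism is a mutant strain from a panel with lesions in DNA repair or checkpoint genes.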
Assay [5] in a line: NCI Yeast Anticancer Drug Screen. Data for the mlh1 rad18 strain (AID 175). As to conditions: S. cerevisiae mlh1 rad18 strain growth inhibition, active compounds read high. The essentials: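 Read-out is yeast growth inhibition, calculated against vehicle-only controls. The compound was applied to a strain engineered with DNA damage repair alterations.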
Assay [6] can be described thus: NCI Yeast Anticancer Drug Screen. Data for the mec2-1 strain (AID 157). To be noted: S. cerevisiae mec2-1 strain, active compounds read high. The essentials: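 Strain: mec2-1 (DNA repair/cell cycle alteration). Compound exposure, then growth measured; inhibition expressed relative to vehicle.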
Where [7] appears, read: at 5.0 µM (retest, dose inferred, filed as 0.5).
Where [8] appears, read: at 50.0 µM (retest, dose inferred, filed as 5.0).

Structures are written as SMILES. The panel holds about 79,000 compounds, 15% with a hit somewhere; the sample as a whole holds those more often. Unmarked numbers belong to inactive results. Calls of active or inactive are those of the source. Cut-off read from the data, not from the text of the source: active = growth inhibition above about 70%; inactive = the rest.

Consider `NC(Cc1ccccc1)c1ccc2cccc3c2c1CC3` (stereo not given), for which the growth inhibition in assay [1] (setting [7]) was -5%; in assay [1] (setting [8]), 4%; in assay [1] (at 50.0 µM), 0.3%; in assay [2] (setting [7]) it was -2%; in assay [2] (setting [8]), 25%; in assay [2] (at 50.0 µM), 5.55%. Besides, the growth inhibition in assay [3] (setting [7]) is -6%; in assay [3] (setting [8]) it was -1%; in assay [3] (at 50.0 µM), -4.25%; in assay [4] (setting [7]) it was -2%; in assay [4] (setting [8]), 9%; in assay [4] (at 50.0 µM), 21.1%. Further, the values for the growth inhibition in assay [5] (setting [7]), in assay [5] (setting [8]) and in assay [5] (at 50.0 µM) were -2%, 34% and 51.5%, respectively.
For `COC(=O)Nc1nc2ccc(CCC(=O)c3c(C)oc(C)c3-c3ccc(NC(C)=O)cc3)cc2[nH]1`, the growth inhibition in assay [6] (setting [7]) is 4%; in assay [6] (setting [8]) it was 55%; in assay [6] (at 50.0 µM), 37.3%; in assay [2] (setting [7]) it was 5%; in assay [2] (setting [8]), 78% (active); in assay [2] (at 50.0 µM) it was 75.8% (active). The growth inhibition is 6% in assay [3] (setting [7]); 67% in assay [3] (setting [8]); 27.4% in assay [3] (at 50.0 µM); 5% in assay [4] (setting [7]); 70% (active) in assay [4] (setting [8]); 26.1% in assay [4] (at 50.0 µM). Further, the growth inhibition in assay [5] (setting [7]) was -2%; in assay [5] (setting [8]), 69%; in assay [5] (at 50.0 µM) it was 60.7%.
As for `CC(C)/C(Cl)=N/OC(NC(=O)Nc1ccc(Cl)c(Cl)c1)(C(F)(F)F)C(F)(F)F`, the growth inhibition in assay [6] (setting [7]) is 9%; in assay [6] (setting [8]), 100% (active); in assay [6] (at 50.0 µM), 99.6% (active); in assay [2] (setting [7]), 5%; in assay [2] (setting [8]) it was 100% (active); in assay [2] (at 50.0 µM), 99.5% (active). The growth inhibition was 26% in assay [3] (setting [7]); 99% (active) in assay [3] (setting [8]); 99.2% (active) in assay [3] (at 50.0 µM); 40% in assay [4] (setting [7]); 100% (active) in assay [4] (setting [8]); 99.5% (active) in assay [4] (at 50.0 µM). For the same compound, the values for the growth inhibition in assay [5] (setting [7]), in assay [5] (setting [8]) and in assay [5] (at 50.0 µM) were 23%, 99% (active) and 99.5% (active), respectively.
In the case of `O=C1NC(O)c2cccc(Cl)c2O1` (stereo not given), the growth inhibition in assay [1] (setting [7]) is 52%; in assay [1] (setting [8]), 99% (active); in assay [1] (at 50.0 µM), 88.8% (active); in assay [2] (setting [7]), 17%; in assay [2] (setting [8]), 99% (active); in assay [2] (at 50.0 µM), 83.3% (active). For the same compound, the growth inhibition in assay [3] (setting [7]) was 5%; in assay [3] (setting [8]), 99% (active); in assay [3] (at 50.0 µM) it was 97.8% (active); in assay [4] (setting [7]) it was 15%; in assay [4] (setting [8]), 98% (active); in assay [4] (at 50.0 µM), 94.8% (active). The growth inhibition is 28% in assay [5] (setting [7]), 99% (active) in assay [5] (setting [8]) and 98.3% (active) in assay [5] (at 50.0 µM).
Turning to `Nc1ccc(C(=O)N/N=C\c2cccc3ccccc23)cc1`, the growth inhibition is 0% in assay [1] (setting [7]); -2% in assay [1] (setting [8]); 61.8% in assay [1] (at 50.0 µM); 0% in assay [2] (setting [7]); 0% in assay [2] (setting [8]); 88.9% (active) in assay [2] (at 50.0 µM). The growth inhibition in assay [3] (setting [7]) was -4%; in assay [3] (setting [8]) it was 3%; in assay [3] (at 50.0 µM), 34.4%; in assay [4] (setting [7]), 6%; in assay [4] (setting [8]) it was 22%; in assay [4] (at 50.0 µM), 50.8%. The values for the growth inhibition in assay [5] (setting [7]), in assay [5] (setting [8]) and in assay [5] (at 50.0 µM) were -1%, 21% and 89.3% (active), respectively.

Values taken from PubChem BioAssay (NCI).
